Compound activity deposited in PubChem by National Center for Advancing Translational Sciences (NCATS).
Pf growth 96h = P. falciparum growth inhibition at 96 hour, primary screen for plastid delayed-death inhibitors. P. falciparum luciferase reporter growth, 96 h. Potency, µM (series often up to 28.7 µM), inactives show at the top dose activity change, negative = inhibition, usual class: inhibitors. hit rate 6.9% among 320,000; also: potency is read from the fitted curve at half-maximal effect
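Erythrocytes infected with luciferase-expressing P. falciparum were dispensed at 2% hematocrit and 0.05% parasitemia (final), then incubated with compounds 96 hours at 37 C in 5% CO2. Luminescence after detection reagent addition reported growth.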
HCV inh = blocks hepatitis C virus | AID 651820 | hit rate 3.4% among 340,000 | Potency, µM (doses to about 41.8 µM), without a hit: at the highest dose activity change, negative = inhibition, usual class: inhibitors | Huh7.5.1 HCVcc-Cre infection, luciferase reporter, 44 h; also: potency is read from the fitted curve at half-maximal effect
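HCVcc-Cre virus at an moi near 0.5 was added right after compound to cells cultured 4 h from seeding (1,000 cells/well). Luciferase activity was determined 44 h later, 15 min after substrate addition at RT.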
HCMV inh = inhibitors of human cytomegalovirus | hit rate 4.5% among 410,000 | activity change, negative = inhibition, % at 57.5 µM | HFF cells, HCMV-luciferase reporter, 72 h; hits give low values; in the data active = activity change below about -60%; inconclusive = no clear call, values can overlap the other calls; inactive = above about -39%
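After 16 h attachment at 37C, HFF cells received test compound and HCMV-luciferase (1 PFU/cell); reporter luminescence read 72 h later, data normalized against buffer-only and known inhibitor Salinomycin.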
Pf growth 48h = P. falciparum growth inhibition at 48 hours (one generation); P. falciparum luciferase growth in erythrocytes, 48 h; hit rate 5.9% among 310,000; AID 504832; Potency, µM (titrated, usually from 28.7 µM), inactives show top-dose activity change, negative = inhibition, most hits filed as inhibitors; also: potency is read from the fitted curve at half-maximal effect
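Luciferase-expressing P. falciparum in infected erythrocytes (2% hematocrit, 0.1% parasitemia final) in RPMI 1640/0.5% Albumax were exposed to compound for 48 hours at 37 C, 5% CO2; growth read as luminescence.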
Active calls of the source: *; ? = inconclusive; / = not tested or not shown; [ ] = another dose, or the depositor's remark. Most compounds without a hit are left out; they make up all but 13% or so of the library. Unless noted, calls follow the shape of the dose curve; as a rule, active = well fitted inhibition curve with a large enough effect; inconclusive = small, poorly fitted or top-dose-only effect, or another doubt; inactive = no such curve, though single readings can be large or run the other way. % is scaled to controls: 0 for no effect and ±100 for the full control effect.

SMILES | Pf growth 96h | HCV inh | HCMV inh | Pf growth 48h
O=C(c1n[nH]c2ccccc12)N1CCN(S(=O)(=O)c2ccccc2)CC1 | 7.4µM* | 12% | -19 | 5.2µM*
CC(C)(C)c1ccc(-c2nc(SCC(=O)Nc3ccc(Cl)cc3)[nH]c(=O)c2C#N)cc1 | / | / | -32 | /
CC(C)C(NC(=O)c1ccccc1F)C(=O)NCC(c1ccco1)N1CCCCC1 (stereo not drawn) | / | 0% | -64* | /
CCCc1nnc(SCC(=O)N2CCCC2)n1CC1CCCO1 (stereo not drawn) | 21% | 5% | -8 | 10%
COc1ccc(-c2cc(CCCC(=O)N3CCN(c4ccc(OC)cc4)CC3)no2)cc1 | ? | 11µM* | -22 | /
Cc1cccc(-n2c(N)c(-c3nc4ccccc4n3C)c3nc4ccccc4nc32)c1 | 7.4µM* | 0% | -24 | 10µM*
CCOC(=O)/C(=C/C=C1\Sc2cc(OCC)c(OCC)cc2N1CC)C(C)=O | -2% | ? | -5 | 7.4µM*
CCc1ccc(-n2c(=O)c3c4c(sc3n(Cc3ccccc3C#N)c2=O)CCCC4)cc1 | / | / | 8 | /
CCCCC(=O)N/C(N)=N/c1nc2ccccc2o1 | 332% | ? | -18 | 210%
C=CCCC(=O)Nc1nc(C)c(-c2csc(Nc3ccc(Cl)cc3Cl)n2)s1 | 8.3µM* | ? | -33 | ?
O=C(Nc1cc(C(F)(F)F)ccc1Cl)c1cc(-c2cccs2)nc2ccccc12 | / | / | 4 | /
COc1ccc(NS(=O)(=O)c2ccc3c(c2)n(C)c(=O)c(=O)n3C)cc1Cl | / | / | -6 | /
COc1ccc(C(CC(=O)N2CCCC(C)C2)c2c(OC)cc(OC)c3c(-c4ccccc4)cc(=O)oc23)cc1 (stereo not drawn) | 12µM* | ? | -68* | 9.3µM*
Cc1ccc(-c2nc(C)c(CCNC(=O)C(=O)Nc3cc(C)ccc3C)s2)cc1 | / | / | 12 | /
O=S(=O)(c1ccc(OCc2ccc(Br)cc2)cc1)N1CCOCC1 | 6.6µM* | 9% | 14 | -26%
COCCNC(=O)C(c1ccco1)N(C(=O)Cn1nnc2ccccc21)c1cc(C)ccc1C (stereo not drawn) | / | 4% | -7 | /
CC(C)CN1CCN(CCCc2ccccc2)C(CCO)C1 (stereo not drawn) | 9.3µM* | -20% | 18 | ?
COc1ccc(NC(=O)c2csnn2)cc1Cl | / | / | 2 | /
CC(/C=C/C=C(\C)C(=O)O[C@@H]1O[C@H](CO[C@@H]2O[C@H](CO)[C@@H](O)[C@H](O)[C@H]2O)[C@@H](O)[C@H](O)[C@H]1O)=C\C=C\C=C(C)\C=C\C=C(/C)C(=O)O[C@@H]1O[C@H](CO[C@@H]2O[C@H](CO)[C@@H](O)[C@H](O)[C@H]2O)[C@@H](O)[C@H](O)[C@H]1O | 11% | / | / | -1%
O=C(CCc1nc(-c2cccs2)no1)Nc1ccccc1[N+](=O)[O-] | / | / | -20 | /
COc1ccc(-c2cc3nc(C)c(CCC(=O)NC(C)c4ccccc4)c(C)n3n2)c(OC)c1 (stereo not drawn) | / | / | -19 | /
CCc1ccc(NC(=O)Cn2c(=O)n(CCCC(=O)NCCc3ccc(OC)c(OC)c3)c(=O)c3ccccc32)cc1 | / | / | 7 | /
CN1CCN(c2ccc(NC(=O)N3CCc4ccccc43)cc2)CC1 | 264% | 8% | -78* | 124%
CCOC(=O)N1CCc2c(sc3c2c(=O)n(-c2ccc(CC)cc2)c(=O)n3CC(=O)NCC2CCCO2)C1 (stereo not drawn) | ? | 23% | / | 5.2µM*
O=C(NCCCOc1cccc(CN2CCCCC2)c1)c1ccc(Cl)c(Cl)c1 | 2.3µM* | ? | -31 | ?
SMILES | Pf growth 96h | HCV inh | HCMV inh | Pf growth 48h
COc1cc(C(=O)Oc2ccccc2/C=N/NC(=O)c2ccc(C)cc2)cc(OC)c1OC | ? | 7.9µM* | -99* | ?
CC1CCC2(CC1)NC(=O)N(NC(=O)CCl)C2=O (stereo not drawn) | ? | -7% | -63* | 0%
Cc1nn2c(=O)cc(CN(C)c3ccccc3)nc2s1 | / | / | 18 | /
CCC(=O)N1CCc2cc(CNC(=O)C(CC)c3ccccc3)ccc21 (stereo not drawn) | / | / | -6 | /
CC(C)(C)c1cc(NCCCn2ccnc2)n2ncc(-c3ccc(Cl)cc3)c2n1 | ? | 25µM* | -21 | ?
O=C(NCc1ccco1)c1sc2ccccc2c1Cl | 3.3µM* | ? | 4 | 63%
COc1nc(N(C)S(=O)(=O)c2ccc(C)cc2)nc(C)c1Cl | -28% | ? | -61* | -7%
OC(c1cccc(Cl)c1)c1ncc(-c2cccc3ccccc23)[nH]1 (stereo not drawn) | / | / | 29 | /
Cc1ccc(Nc2nc(N)nc(CN3CCN(c4ccccc4F)CC3)n2)cc1 | 6.6µM* | ? | 40 | ?
CC(C)NC(=O)c1ccccc1NC(=O)C1COc2ccccc2O1 (stereo not drawn) | -17% | ? | -33 | 10µM*
CCc1c(C(=O)Nc2ccncc2)csc1C | ? | ? | -100* | 8.3µM*
C=CCN1CCCC1CNC(=O)c1cc(S(N)(=O)=O)cc(OC)c1OC (stereo not drawn) | -7% | / | / | 5%
O=C(c1cc(-c2ccccc2)nn1-c1ccccc1)N1CCN(S(=O)(=O)c2ccc(F)cc2)CC1 | -27% | ? | -77* | 1%
COc1cc(C(=O)Nc2ccc3nc4n(c(=O)c3c2)CCCC4)ccc1Br | -3% | -19% | -21 | 8.3µM*
COC(=O)CC1C(=O)NCCN1C(=O)CSc1nc2ccc([N+](=O)[O-])cc2s1 (stereo not drawn) | ? | 14% | ? | 10µM*
CCc1ccc(C(=O)c2cn(CC(=O)Nc3cc(OC)ccc3OC)c3ccc(Cl)cc3c2=O)cc1 | / | / | -18 | /
CN(C)CCCN(C(=O)c1ccc(C(=O)c2ccccc2)cc1)c1nc2c(F)cccc2s1 | -8% | ? | -29 | ?
Cc1ccc2nc(C)cc(Nc3ccc([N+](=O)[O-])cc3)c2c1 | ? | 3.5µM* | ? | 0.74µM*
CCOC(=O)Cn1c(=O)oc2cc(S(=O)(=O)NC(C)c3ccccc3)ccc21 (stereo not drawn) | 8.3µM* | 0% | 5 | /
COc1cc2c(cc1OC)C(COc1ccc3c(C)cc(=O)oc3c1)N(C(=O)c1ccc(C)c(C)c1)CC2 (stereo not drawn) | / | / | 4 | /
CC1(C)COC(/C=C/c2ccc([N+](=O)[O-])cc2)=N1 | -10% | ? | -101* | ?
CCCn1ncc(CN2CCC(C(=O)Nc3cccc(-c4cccc(F)c4)c3)CC2)c1C | ? | ? | -65* | 7.4µM*
Cc1ccc(NC(=O)CNc2cccc(S(=O)(=O)N3CCOCC3)c2)cc1F | 6.6µM* | ? | -35 | 10µM*
COc1ccc(NC(=O)NC(C)c2c(-n3cccc3)sc3c2CCN(C)C3)c(OC)c1 (stereo not drawn) | / | / | 8 | /
COc1cc2c(cc1OC)[N+]([O-])=C(c1ccccc1)C2=O | / | / | -26 | /
